Positions count from the first letter of the chain named.
What follows are sequences tested against T1, SALL4 ZFC4 WT (HT-SELEX) (Mus musculus, UniProt Q8BX22 870-940) (assay: HT-SELEX; high values mean tight binding). Details: protein: recombinant; vector His6-GST; dsDNA, one strand shown.
T1 sequence: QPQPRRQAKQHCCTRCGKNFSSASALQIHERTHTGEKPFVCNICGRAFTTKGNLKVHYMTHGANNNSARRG
Procedure, shortened: (§1)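 For each canonical k-mer, binding signal is the read fraction as fold change versus the initial random library. Data came from up to 6 triplicate cycles in which purified recombinant mouse SALL4 zinc finger cluster 4 (residues 870–940, 1 µg) was incubated 10 min at room temperature with library DNA (1.5 µg first cycle, 200 ng later) in 100 µl of 10 mM Tris–HCl pH 7.5, 50 mM NaCl, poly(dI-dC), DTT, followed by Ni2+ bead capture, PCR amplification, MiSeq sequencing and a 6-mer scan.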
CTAAGA showed a binding signal of 1.36 ± 0.0387 fold-change vs cycle 0. Work on CCATCG yielded a binding signal of 0.385 ± 0.00824 fold-change vs cycle 0. For AGAGCA, the binding signal was 0.756 ± 0.0413 fold-change vs cycle 0. ATACGG showed a binding signal of 0.67 ± 0.0205 fold-change vs cycle 0. Work on CCATAC yielded a binding signal of 0.84 ± 0.0342 fold-change vs cycle 0. Work on ATTCTG yielded a binding signal of 1.27 ± 0.0284 fold-change vs cycle 0. With GCATCA the binding signal was 0.645 ± 0.017 fold-change vs cycle 0. For CCAGGA, the binding signal was 0.465 ± 0.017 fold-change vs cycle 0. Sequence ACCCGA has a binding signal of 0.382 ± 0.00644 fold-change vs cycle 0. Work on ACAACC yielded a binding signal of 0.707 ± 0.0139 fold-change vs cycle 0. For CTTCCC, the binding signal was 0.499 ± 0.032 fold-change vs cycle 0. Sequence TATCGA has a binding signal of 1.23 ± 0.0345 fold-change vs cycle 0. For GTGCTA, the binding signal was 0.592 ± 0.0163 fold-change vs cycle 0. ACAACT was tested, and the binding signal was 1.25 ± 0.0434 fold-change vs cycle 0. With CTACCA the binding signal was 0.775 ± 0.0319 fold-change vs cycle 0. GCTGAC gave a binding signal of 0.325 ± 0.00641 fold-change vs cycle 0. Work on GCTAGA yielded a binding signal of 0.636 ± 0.0274 fold-change vs cycle 0. For AGGCAA, the binding signal was 0.538 ± 0.0205 fold-change vs cycle 0. CTTAAG was tested, and the binding signal was 1.38 ± 0.0318 fold-change vs cycle 0. ACATGG gave a binding signal of 0.798 ± 0.0238 fold-change vs cycle 0. In the case of ACTGAT, the binding signal is reported as 1.4 ± 0.115 fold-change vs cycle 0. For CAAATA, the binding signal was 1.9 ± 0.117 fold-change vs cycle 0. CATTAA gave a binding signal of 2.01 ± 0.0894 fold-change vs cycle 0. AAAATA showed a binding signal of 3.77 ± 0.346 fold-change vs cycle 0. AAACTG gave a binding signal of 1.1 ± 0.0398 fold-change vs cycle 0. TCAAAA gave a binding signal of 1.67 ± 0.118 fold-change vs cycle 0. Sequence GAATCA has a binding signal of 1.35 ± 0.0589 fold-change vs cycle 0. Work on AAGACT yielded a binding signal of 1.29 ± 0.0445 fold-change vs cycle 0. Sequence GATCAC has a binding signal of 0.862 ± 0.0581 fold-change vs cycle 0. Work on GCTAAA yielded a binding signal of 0.898 ± 0.0417 fold-change vs cycle 0. With GGTGAA the binding signal was 0.8 ± 0.0301 fold-change vs cycle 0. Sequence GAGTCC has a binding signal of 0.481 ± 0.0188 fold-change vs cycle 0. Work on CGTCCA yielded a binding signal of 0.318 ± 0.0103 fold-change vs cycle 0. AAGCCT showed a binding signal of 0.633 ± 0.0294 fold-change vs cycle 0. In the case of GGATCA, the binding signal is reported as 0.841 ± 0.0365 fold-change vs cycle 0. With ATAAAA the binding signal was 3.85 ± 0.323 fold-change vs cycle 0. GATGTA was tested, and the binding signal was 1.358 ± 0.0117 fold-change vs cycle 0. ATTAGA was tested, and the binding signal was 2.12 ± 0.0407 fold-change vs cycle 0. Work on GACTGC yielded a binding signal of 0.3204 ± 0.00172 fold-change vs cycle 0. AGACCG showed a binding signal of 0.32 ± 0.0198 fold-change vs cycle 0.

Each sequence was assayed against T2, SALL4 ZFC4 R900W (HT-SELEX) (Mus musculus, UniProt Q8BX22 870-940, R900W) (assay: HT-SELEX; high values mean tight binding). Details: protein: recombinant; vector His6-GST; dsDNA, one strand shown.
T2 sequence: T1 sequence with R31W
Procedure, shortened: as §1
CTAAGA gave a binding signal of 1.51 ± 0.0736 fold-change vs cycle 0. With CCATCG the binding signal was 0.438 ± 0.0205 fold-change vs cycle 0. With AGAGCA the binding signal was 0.893 ± 0.0729 fold-change vs cycle 0. In the case of ATACGG, the binding signal is reported as 0.767 ± 0.0197 fold-change vs cycle 0. Sequence CCATAC has a binding signal of 0.88 ± 0.0149 fold-change vs cycle 0. With ATTCTG the binding signal was 1.35 ± 0.0356 fold-change vs cycle 0. GCATCA was tested, and the binding signal was 0.724 ± 0.00868 fold-change vs cycle 0. CCAGGA showed a binding signal of 0.546 ± 0.0174 fold-change vs cycle 0. For ACCCGA, the binding signal was 0.46 ± 0.0102 fold-change vs cycle 0. Work on ACAACC yielded a binding signal of 0.814 ± 0.0173 fold-change vs cycle 0. CTTCCC gave a binding signal of 0.599 ± 0.0427 fold-change vs cycle 0. TATCGA gave a binding signal of 1.2 ± 0.0508 fold-change vs cycle 0. Sequence GTGCTA has a binding signal of 0.69 ± 0.007 fold-change vs cycle 0. ACAACT showed a binding signal of 1.37 ± 0.0317 fold-change vs cycle 0. CTACCA showed a binding signal of 0.894 ± 0.00977 fold-change vs cycle 0. GCTGAC was tested, and the binding signal was 0.408 ± 0.0215 fold-change vs cycle 0. GCTAGA gave a binding signal of 0.746 ± 0.0225 fold-change vs cycle 0. With AGGCAA the binding signal was 0.6566 ± 0.00197 fold-change vs cycle 0. With CTTAAG the binding signal was 1.56 ± 0.0368 fold-change vs cycle 0. Sequence ACATGG has a binding signal of 0.918 ± 0.032 fold-change vs cycle 0. Work on ACTGAT yielded a binding signal of 1.51 ± 0.108 fold-change vs cycle 0. Work on CAAATA yielded a binding signal of 1.72 ± 0.1 fold-change vs cycle 0. Work on CATTAA yielded a binding signal of 1.95 ± 0.11 fold-change vs cycle 0. For AAAATA, the binding signal was 2.25 ± 0.159 fold-change vs cycle 0. With AAACTG the binding signal was 1.2 ± 0.0458 fold-change vs cycle 0. In the case of TCAAAA, the binding signal is reported as 1.58 ± 0.0814 fold-change vs cycle 0. GAATCA showed a binding signal of 1.45 ± 0.0456 fold-change vs cycle 0. For AAGACT, the binding signal was 1.49 ± 0.0431 fold-change vs cycle 0. Work on GATCAC yielded a binding signal of 1.01 ± 0.0278 fold-change vs cycle 0. In the case of GCTAAA, the binding signal is reported as 1 ± 0.0491 fold-change vs cycle 0. GGTGAA was tested, and the binding signal was 0.905 ± 0.0496 fold-change vs cycle 0. Work on GAGTCC yielded a binding signal of 0.549 ± 0.0274 fold-change vs cycle 0. CGTCCA showed a binding signal of 0.381 ± 0.0253 fold-change vs cycle 0. Work on AAGCCT yielded a binding signal of 0.72 ± 0.0269 fold-change vs cycle 0. GGATCA gave a binding signal of 0.972 ± 0.0131 fold-change vs cycle 0. For ATAAAA, the binding signal was 2.43 ± 0.199 fold-change vs cycle 0. Work on GATGTA yielded a binding signal of 1.425 ± 0.0112 fold-change vs cycle 0. Sequence ATTAGA has a binding signal of 2.08 ± 0.0537 fold-change vs cycle 0. Work on GACTGC yielded a binding signal of 0.399 ± 0.0161 fold-change vs cycle 0. With AGACCG the binding signal was 0.393 ± 0.0317 fold-change vs cycle 0.

What follows are sequences tested against T3, SALL4 ZFC4 G921D (HT-SELEX) (Mus musculus, UniProt Q8BX22 870-940, G921D) (assay: HT-SELEX; high values mean tight binding). Details: protein: recombinant; vector His6-GST; dsDNA, one strand shown.
T3 sequence: T1 sequence with G52D
Procedure, shortened: as §1
CTAAGA was tested, and the binding signal was 1.42 ± 0.0981 fold-change vs cycle 0. CCATCG was tested, and the binding signal was 0.557 ± 0.0511 fold-change vs cycle 0. For AGAGCA, the binding signal was 0.98 ± 0.0193 fold-change vs cycle 0. ATACGG was tested, and the binding signal was 0.808 ± 0.0319 fold-change vs cycle 0. CCATAC was tested, and the binding signal was 0.931 ± 0.0299 fold-change vs cycle 0. With ATTCTG the binding signal was 1.28 ± 0.0492 fold-change vs cycle 0. GCATCA was tested, and the binding signal was 0.83 ± 0.0436 fold-change vs cycle 0. Sequence CCAGGA has a binding signal of 0.63 ± 0.0152 fold-change vs cycle 0. ACCCGA showed a binding signal of 0.576 ± 0.0588 fold-change vs cycle 0. ACAACC was tested, and the binding signal was 0.875 ± 0.0311 fold-change vs cycle 0. With CTTCCC the binding signal was 0.656 ± 0.0665 fold-change vs cycle 0. TATCGA was tested, and the binding signal was 1.22 ± 0.03 fold-change vs cycle 0. GTGCTA showed a binding signal of 0.796 ± 0.0354 fold-change vs cycle 0. For ACAACT, the binding signal was 1.38 ± 0.0748 fold-change vs cycle 0. In the case of CTACCA, the binding signal is reported as 0.96 ± 0.00989 fold-change vs cycle 0. Work on GCTGAC yielded a binding signal of 0.526 ± 0.0825 fold-change vs cycle 0. In the case of GCTAGA, the binding signal is reported as 0.8072 ± 0.00258 fold-change vs cycle 0. AGGCAA gave a binding signal of 0.754 ± 0.0411 fold-change vs cycle 0. In the case of CTTAAG, the binding signal is reported as 1.46 ± 0.11 fold-change vs cycle 0. In the case of ACATGG, the binding signal is reported as 0.959 ± 0.0218 fold-change vs cycle 0. Work on ACTGAT yielded a binding signal of 1.43 ± 0.137 fold-change vs cycle 0. CAAATA gave a binding signal of 1.55 ± 0.137 fold-change vs cycle 0. Sequence CATTAA has a binding signal of 1.74 ± 0.165 fold-change vs cycle 0. Work on AAAATA yielded a binding signal of 1.96 ± 0.218 fold-change vs cycle 0. Work on AAACTG yielded a binding signal of 1.17 ± 0.0583 fold-change vs cycle 0. In the case of TCAAAA, the binding signal is reported as 1.5 ± 0.116 fold-change vs cycle 0. For GAATCA, the binding signal was 1.38 ± 0.0555 fold-change vs cycle 0. For AAGACT, the binding signal was 1.4 ± 0.0897 fold-change vs cycle 0. GATCAC was tested, and the binding signal was 1.11 ± 0.0305 fold-change vs cycle 0. Work on GCTAAA yielded a binding signal of 1.03 ± 0.0278 fold-change vs cycle 0. In the case of GGTGAA, the binding signal is reported as 0.952 ± 0.0511 fold-change vs cycle 0. For GAGTCC, the binding signal was 0.669 ± 0.013 fold-change vs cycle 0. CGTCCA was tested, and the binding signal was 0.504 ± 0.0811 fold-change vs cycle 0. Sequence AAGCCT has a binding signal of 0.848 ± 0.0353 fold-change vs cycle 0. In the case of GGATCA, the binding signal is reported as 1.03 ± 0.0289 fold-change vs cycle 0. Sequence ATAAAA has a binding signal of 2.07 ± 0.279 fold-change vs cycle 0. Work on GATGTA yielded a binding signal of 1.34 ± 0.0458 fold-change vs cycle 0. Sequence ATTAGA has a binding signal of 1.85 ± 0.125 fold-change vs cycle 0. GACTGC showed a binding signal of 0.525 ± 0.0461 fold-change vs cycle 0. With AGACCG the binding signal was 0.525 ± 0.0509 fold-change vs cycle 0.
